Screening data from PubChem BioAssay.
Sampled rows, rich in hits. Any-hit rate of the full collection: about 4.2%.
S1P4 ag – S1P4 receptor agonists, primary screen, cell-based. AID 1509, 2009. activation, % at 4.98 µM. 220,000 tested, 0.35% active. S1P4-expressing cell line, agonist reporter assay; in the data active = activation above about 11%
Target sequence (O95977 whole entry, looked up): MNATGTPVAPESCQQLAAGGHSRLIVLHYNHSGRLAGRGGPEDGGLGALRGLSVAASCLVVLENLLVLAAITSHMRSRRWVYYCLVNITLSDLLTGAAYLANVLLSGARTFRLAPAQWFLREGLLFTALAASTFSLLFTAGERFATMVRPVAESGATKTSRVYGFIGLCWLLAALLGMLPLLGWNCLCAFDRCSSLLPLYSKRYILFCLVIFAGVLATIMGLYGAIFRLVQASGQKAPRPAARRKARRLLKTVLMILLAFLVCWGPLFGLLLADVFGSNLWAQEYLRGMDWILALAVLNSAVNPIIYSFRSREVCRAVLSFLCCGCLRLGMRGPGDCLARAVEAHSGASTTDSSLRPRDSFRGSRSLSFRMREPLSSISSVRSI
Hsp70 act – Hsp70 transcriptional activators, primary screen, cell-based, HeLa, Hsp70 promoter luciferase, luminescence, 10 µM; AID 1203, 2008; HeLa Hsp70 promoter luciferase reporter; scaled: vehicle 0, proteasome-inhibitor control 100%; activation, % at 10 µM; 200,000 tested, 0.04% active;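 active = activation above the mean across all tested compounds plus 3 SD, cutoff set per campaign, cut at about 5.5% in these data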
S1P4 antag – S1P4 receptor antagonists, primary screen, cell-based; Sphingosine 1-phosphate receptor 4 (Homo sapiens), O95977; S1P4-expressing cells, antagonist mode, reporter read-out; 220,000 tested, 0.26% active; inhibition, % at 4.98 µM; in the data active = inhibition above about 29%
CHOP inh – inhibitors of CHOP promoter induction, primary screen, cell-based, unfolded protein response, luciferase reporter; CHO-K1 CHOP-promoter luciferase, tunicamycin-induced, 15-18 h; inhibition, % at 10 µM; 220,000 tested, 3.8% active;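 active = compounds that reduced the stress-induced luciferase reporter signal by more than about 70% of percent inhibition, limit read from the data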
S1P4 antag conf – S1P4 receptor antagonists, human, confirmation, cell-based. shares compounds with S1P4 antag. S1P4-expressing cell line, antagonist mode, reporter read-out. inhibition, % at 4.98 µM. 520 tested, 71% active. AID 1524, 2009; in the data active = inhibition above about 30%
S1P1 antagonist – S1P1 receptor antagonists, human, counter-screen for S1P4 antagonist project, cell-based | 520 tested, 37% active | shares compounds with S1P4 antag | cell-based S1P1 antagonist counterscreen, inhibition | AID 1564, 2009 | inhibition, % at 4.98 µM; in the data active = inhibition above about 40%;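 note: receptor stimulated with S1P near its EC80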
A number is an active result.

For O=C1N/C(=N\c2ccccn2)SC1Cc1ccc(Cl)cc1 (stereo unspecified) the results were S1P4 ag inactive, Hsp70 act inactive, S1P4 antag inactive and CHOP inh inactive.
For CCC(=O)Oc1ccc2c(c1)O/C(=C\c1ccco1)C2=O the results were S1P4 ag inactive, S1P4 antag 29, CHOP inh inactive, S1P4 antag conf 37 and S1P1 antagonist inactive.
For CC(C)NC(=O)C1CCN(Cc2cnn(-c3ccccc3)c2-n2cccc2)CC1 the results were S1P4 ag inactive, Hsp70 act inactive, S1P4 antag inactive and CHOP inh inactive.
For CCOC(=O)c1c(C)oc2c1C(=O)c1ccccc1C2=O the results were S1P4 ag inactive, Hsp70 act inactive, S1P4 antag inactive and CHOP inh inactive.
Screening O=[N+]([O-])c1cc(Cl)c(O)c2ncccc12 returned S1P4 ag inactive, Hsp70 act inactive, S1P4 antag 31, CHOP inh inactive, S1P4 antag conf 62 and S1P1 antagonist 55.
`O=C(Nc1nnc(-c2cccs2)o1)C1CC1` gave S1P4 ag inactive, Hsp70 act inactive, S1P4 antag 31, CHOP inh inactive, S1P4 antag conf inactive and S1P1 antagonist inactive.
For O=C(Cn1ncc(Cl)c(Cl)c1=O)c1ccc(Cl)cc1 the results were S1P4 ag inactive, Hsp70 act inactive, S1P4 antag 44, CHOP inh 102, S1P4 antag conf 107 and S1P1 antagonist 63.
For Cc1cc(Nc2ccccc2)nc2cc(O)ccc12 the results were S1P4 ag inactive, Hsp70 act inactive, S1P4 antag 92, CHOP inh inactive, S1P4 antag conf 81 and S1P1 antagonist 41.
Screening CCCCN1C(=O)CN(CCc2ccccc2)C(=O)C1c1ccc(OC)cc1 (stereo unspecified) returned S1P4 ag inactive, Hsp70 act inactive, S1P4 antag inactive and CHOP inh inactive.
Screening COC(=O)CNC(=O)c1ccc(C)s1 returned S1P4 ag inactive, Hsp70 act inactive, S1P4 antag inactive and CHOP inh inactive.
`Cc1ccc(C(=O)Nc2nc3ccccc3n2CCN2CCCC2)cc1` gave S1P4 ag inactive, Hsp70 act inactive, S1P4 antag 31, CHOP inh inactive, S1P4 antag conf inactive and S1P1 antagonist inactive.
Screening O=C1/C(=C/c2ccc(O)cc2)SC(=S)N1CC1CCCO1 (stereo unspecified) returned S1P4 ag inactive, S1P4 antag 30, CHOP inh inactive, S1P4 antag conf inactive and S1P1 antagonist inactive.
For COC(CNC(=O)c1cccnc1)OC the results were S1P4 ag inactive, Hsp70 act inactive, S1P4 antag inactive and CHOP inh inactive.
CCCCN(C)CC(O)Cn1cc(/C=C/C(=O)c2cccs2)c2ccccc21 (stereo unspecified) was read as S1P4 ag inactive, Hsp70 act inactive, S1P4 antag 47, CHOP inh inactive, S1P4 antag conf 61 and S1P1 antagonist 88.
For COC(=O)c1ccc2nc(C)c(C)nc2c1 the results were S1P4 ag inactive, Hsp70 act inactive, S1P4 antag inactive and CHOP inh inactive.
`Cc1c(C=O)c(C=O)c(C)n1Cc1ccccc1` gave S1P4 ag inactive, Hsp70 act inactive, S1P4 antag 35, CHOP inh inactive, S1P4 antag conf 42 and S1P1 antagonist inactive.
`CC(=O)Nc1cccc(C(=O)/C=C/c2ccc(C)cc2)c1` gave S1P4 ag inactive, Hsp70 act inactive, S1P4 antag 45, CHOP inh inactive, S1P4 antag conf 55 and S1P1 antagonist inactive.
Screening O=C(OCC(=O)N1N=C(c2ccc(Cl)cc2)CC1c1ccco1)c1ccco1 (stereo unspecified) returned S1P4 ag inactive, Hsp70 act inactive, S1P4 antag inactive and CHOP inh inactive.
For CC1C(=NO)C(C)C(c2ccccc2)NC1c1ccccc1 (stereo unspecified) the results were S1P4 ag inactive, Hsp70 act inactive, S1P4 antag inactive and CHOP inh inactive.
Screening O=C(NNC(=O)c1cc2cc3ccccc3nc2s1)c1cccc(Cl)c1 returned S1P4 ag inactive, Hsp70 act inactive, S1P4 antag inactive and CHOP inh inactive.
For CNc1cc(-n2nc(C)cc2-c2ccccc2)ncn1 the results were S1P4 ag inactive, Hsp70 act inactive, S1P4 antag inactive and CHOP inh inactive.
Screening O=C(NC(=Nc1nc2ccccc2o1)NC(=O)c1ccccc1)c1ccccc1 returned S1P4 ag inactive, Hsp70 act inactive, S1P4 antag inactive and CHOP inh inactive.
Screening O=C(/C(=C/c1ccc(Cl)cc1)c1nc2ccccc2[nH]1)c1cccs1 returned S1P4 ag inactive, Hsp70 act inactive, S1P4 antag 44, CHOP inh inactive, S1P4 antag conf 116 and S1P1 antagonist 74.
CCCn1c(NC(=O)c2ccccc2)nc2ccccc21 was read as S1P4 ag inactive, Hsp70 act inactive, S1P4 antag 29, CHOP inh inactive, S1P4 antag conf inactive and S1P1 antagonist inactive.
Screening Cc1ccc(NC(=O)CN(C)C(=O)Cn2ncc(Cl)c(Cl)c2=O)cc1 returned S1P4 ag inactive, Hsp70 act inactive, S1P4 antag 82, CHOP inh inactive, S1P4 antag conf 106 and S1P1 antagonist 79.
Cc1cccc(OCCCC(=O)Nc2ccc(N(C)C)cc2)c1 was read as S1P4 ag inactive, Hsp70 act inactive, S1P4 antag inactive and CHOP inh inactive.
O=C(NCc1ccco1)c1ccccc1-c1nc(-c2ccccc2)no1 was read as S1P4 ag inactive, Hsp70 act inactive, S1P4 antag 30, CHOP inh inactive, S1P4 antag conf inactive and S1P1 antagonist inactive.
CCOC(=O)C1=C(C)N=C2SC(C(=O)OC)=CC(=O)N2C1c1ccc(OC)cc1 (stereo unspecified) was read as S1P4 ag inactive, Hsp70 act inactive, S1P4 antag 46, CHOP inh inactive, S1P4 antag conf inactive and S1P1 antagonist inactive.
Screening Cc1cc(NC(=O)CCCS(=O)(=O)c2nc(-c3cccs3)cc(C(F)(F)F)n2)no1 returned S1P4 ag inactive, Hsp70 act inactive, S1P4 antag 40, S1P4 antag conf 111 and S1P1 antagonist 45.
O=C(Cn1ncc(Cl)c(Cl)c1=O)NC1CCS(=O)(=O)C1 (stereo unspecified) was read as S1P4 ag inactive, S1P4 antag inactive and CHOP inh inactive.
`O=c1oc2cc(OCc3nn[nH]n3)ccc2c2c1CCCC2` gave S1P4 ag inactive, Hsp70 act inactive, S1P4 antag inactive and CHOP inh inactive.
Screening COc1nnc(-c2ccc(C)c(S(=O)(=O)NCCO)c2)c2ccccc12 returned S1P4 ag inactive, Hsp70 act inactive, S1P4 antag inactive and CHOP inh inactive.
